{"source": "PubChem BioAssay AID449762", "about": "(Southern Research Specialized Biocontainment Screening …, 2010)", "note": "Hit rate of the full screen: of about 330,000 compounds, about 1,900 (0.58%) were called active. Not shown: some 4% with an inconclusive outcome. A selection follows. Results with a measured potency or affinity are listed apart. Values without a mark were called inactive. No stated cut-off is given here; in the data, inconclusive means inhibition above about 70% without an active follow-up result; inactive means below that."}
{"assay": "M. tuberculosis growth inhibition, HTS (AID 449762);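 further: bacterial growth assessed after seven days of incubation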", "conditions": "M. tuberculosis H37Rv growth inhibition, 7H9 media; at 25 µM; active compounds read high", "units": {"inhibition": "%"}}
{"compound": "O=C(CNC(=O)c1cccs1)OCc1ccc(Br)cc1", "inhibition": -2.09}
{"compound": "O=C(CCC(=O)N(c1ccc(F)cc1)C(C(=O)NC1CCCC1)c1ccncc1)Nc1cccnc1", "note": "(stereo not drawn)", "inhibition": -10.1}
{"compound": "CC(=O)Nc1ccc(C(=O)CN2C(=O)NC3(CCOc4ccccc43)C2=O)c(F)c1", "note": "(stereo not drawn)", "inhibition": -3.12}
{"compound": "CCCCOC(=O)CCn1c(=S)oc2ccccc21", "inhibition": 23.9}
{"compound": "CCCNC(=O)CCn1c(=S)oc2ccccc21", "inhibition": 2.75}
{"compound": "Cc1ccc(Cl)cc1-n1c(O)c(C=NCCCN2CCOCC2)c(=O)[nH]c1=O", "inhibition": -2.44}
{"compound": "COc1ccc(C2=CN(Cc3ccccc3)C(c3ccccc3)CC2=O)cc1", "note": "(stereo not drawn)", "inhibition": -2.25}
{"compound": "Cc1cc(C)c(NC(=O)c2cc3c(nc4sccn43)s2)c(C)c1", "inhibition": -18.3}
{"compound": "CCN(C(=O)COC(=O)c1[nH]c(C)c(C(C)=O)c1C)C1CCS(=O)(=O)C1", "note": "(stereo not drawn)", "inhibition": -10.7}
{"compound": "O=C(Nc1ccc(N2CCOCC2)cc1)c1ccc([N+](=O)[O-])cc1", "inhibition": 1.26}
{"compound": "CCn1c2ccccc2c2cc(NC(=O)c3ccc([N+](=O)[O-])cc3)ccc21", "inhibition": 9.29}
{"compound": "CCN(CC)CCNC(=O)c1cn(-c2ccccc2)nc1-c1cccs1", "inhibition": 5.6}
{"compound": "CN(C)c1ccc(NC(=O)c2cn(-c3ccccc3)nc2-c2cccs2)cc1", "inhibition": -2.85}
{"compound": "Cc1oc(-c2cccc(Cl)c2)nc1CSc1nc2c(c(=O)[nH]1)CCC2", "inhibition": -10.8}
{"compound": "Cn1c(-c2cccc(Br)c2)cnc1NCc1ccccc1O", "inhibition": 42.5}
{"compound": "Cn1c(-c2ccccc2)cnc1NCc1cc(Cl)ccc1O", "inhibition": 10.7}
{"compound": "Cc1ccc(N/C=C/c2onc(C)c2[N+](=O)[O-])cc1", "inhibition": -2.82}
{"compound": "Cc1cccc(C)c1N/C=C/c1onc(C)c1[N+](=O)[O-]", "inhibition": -4.35}
{"compound": "COc1ccc(NC(=O)c2ccco2)cn1", "inhibition": -3.96}
{"compound": "Cn1ccnc1SCC(=O)Nc1ccc(Cl)cn1", "inhibition": -1.74}
{"compound": "CCCCn1c(SCc2c(C)noc2C)nc2cc(S(N)(=O)=O)ccc21", "inhibition": -4.65}
{"compound": "CCCCn1c(SCc2nc3ccccc3s2)nc2cc(S(N)(=O)=O)ccc21", "inhibition": 1.21}
{"compound": "Cc1ccc(C)c(NC(=O)c2c(Cl)nc3ccccn23)c1", "inhibition": 10.7}
{"compound": "Brc1ccc(-c2nc(-c3ccncc3)no2)cc1", "inhibition": 1.44}
{"compound": "Cc1ccc(-c2nc(-c3ccncc3)no2)cc1", "inhibition": -14.2}
{"compound": "O=[N+]([O-])c1cccc(-c2nc(-c3ccncc3)no2)c1", "inhibition": -2}
{"compound": "O=[N+]([O-])c1ccc(-c2nc(-c3ccncc3)no2)cc1", "inhibition": 7.86}
{"compound": "CCn1ccc(C(=O)Nc2ccc3c(c2)CCC3)n1", "inhibition": -10.2}
{"compound": "COc1ccc(/C=N/n2c(C)nc3ccccc3c2=O)cc1OC", "inhibition": 7.03}
{"compound": "NC(=O)c1ccc(NC(=S)NCc2ccco2)cc1", "inhibition": -0.21}
{"compound": "O=C(NNC(=O)C12CC3CC(CC(C3)C1)C2)c1cnccn1", "inhibition": -6.86}
{"compound": "O=C(NNC(=O)C12CC3CC(CC(C3)C1)C2)c1ccncc1", "inhibition": 2.26}
{"compound": "COc1ccc(CCOC(=O)c2ccc(NC(=O)CC#N)cc2)cc1", "inhibition": -3.16}
{"compound": "Cc1c(C(=O)NCCCN2CCCC2=O)oc2c(Cl)cccc12", "inhibition": -3.89}
{"compound": "CC(=O)C1=C(C)Nc2ncnn2C1c1ccc(Br)cc1", "note": "(stereo not drawn)", "inhibition": 2.48}
{"compound": "Cc1nn(CC(=O)Nc2c(C)n(C)n(-c3ccccc3)c2=O)c(C)c1[N+](=O)[O-]", "inhibition": -2.07}
{"compound": "COc1ccc(NC(=O)CCC(=O)N(Cc2ccc(OC)c(OC)c2)c2nccs2)c(OC)c1", "inhibition": -1.87}
{"compound": "O=c1nc(-c2ccccc2)c2ccccc2[nH]1", "inhibition": -8.68}
{"compound": "O=c1cc(-c2ccccc2)[nH]c2ccccc12", "inhibition": 3.78}
{"compound": "c1cc2c(cc1C1CCCCC1)c1c3n2CCN=C3CCC1", "inhibition": -6.21}
{"compound": "Cc1ccc2c(c1)c1c(n2C)C(=O)CCC1", "inhibition": -12}
{"compound": "COc1cccc(OCC(=O)Nc2c3c(nn2-c2ccccc2)CS(=O)(=O)C3)c1", "inhibition": 4.27}
{"compound": "Cc1ccc(/C=N/NC(=O)Cc2cccn2C)s1", "inhibition": 4.27}
{"compound": "COC(=O)C1=C(C)Nc2c(c(=O)n(C)c(=O)n2C)C1c1cccs1", "note": "(stereo not drawn)", "inhibition": -11.8}
{"compound": "Cc1noc(C)c1C(=O)OCC(=O)Nc1cc(Cl)ccc1Oc1ccccc1", "inhibition": 2.51}
{"compound": "Cc1ccc(N(CC(=O)Nc2cccc(Cl)c2C)S(C)(=O)=O)cc1", "inhibition": 7.2}
{"compound": "O=C(Cc1cccc(NC(=O)C2CCCN(C(=O)C3CCC3)C2)c1)Nc1cccc(C(=O)N2CCCC2)c1", "note": "(stereo not drawn)", "inhibition": -9.14}
{"compound": "Cc1cccc(C(=O)N2N=C(c3ccc(NS(C)(=O)=O)cc3)CC2c2cccs2)c1", "note": "(stereo not drawn)", "inhibition": 2.79}
{"compound": "CS(=O)(=O)Nc1ccc(C2=NN(C(=O)c3ccccc3)C(c3cccs3)C2)cc1", "note": "(stereo not drawn)", "inhibition": 26.9}
{"compound": "O=C(O)C(O)C(O)C(O)C(O)C(=O)O", "note": "(stereo not drawn) (tested in a mixture with another compound)", "inhibition": 3.48}
{"compound": "CCN(C[C@H]1N[C@@](Cc2ccccc2)(C(=O)OC)[C@H]2C(=O)N(C)C(=O)[C@@H]12)C(=O)Nc1ccc(F)cc1", "inhibition": 4.09}
{"compound": "COc1ccc(Oc2ccc(/C=C/C(=O)c3ccc(O)cc3)cc2[N+](=O)[O-])cc1", "inhibition": 8.6}
{"compound": "CN(C)c1ccc(/C=C/C(=O)c2ccccc2)cc1[N+](=O)[O-]", "inhibition": 16.9}
{"compound": "COC(=O)c1cccc2c1NC(=O)C2=O", "inhibition": 3.61}
{"compound": "O=C(NCc1ccccc1Cl)c1cccc(OC2CCN(C(=O)C3CC3)CC2)c1", "inhibition": 5.75}
{"compound": "COc1ccccc1C1CC(c2ccc(C)cc2)Nc2ncnn21", "note": "(stereo not drawn)", "inhibition": -9.91}
{"compound": "COc1ccccc1C1CC(c2ccc(F)cc2)Nc2ncnn21", "note": "(stereo not drawn)", "inhibition": -11.3}
{"compound": "COC(=O)CN(c1ccc(C)cc1)S(=O)(=O)c1ccc(F)cc1", "inhibition": 14.1}
{"compound": "CSc1ccc(Cl)c(C(=O)NNC(=O)c2cccs2)c1", "inhibition": 1.28}
{"compound": "CCOC(=O)N/N=C\\C=C\\c1ccco1", "inhibition": -0.79}
{"compound": "Cc1ccc(OCC(=O)N/N=C/C=C/c2ccco2)cc1", "inhibition": -6.27}
{"compound": "COc1ccc(OC)c2c1cc(C(=O)N[C@H](C(=O)N1CCC(C(=O)O)CC1)C(C)C)n2C", "inhibition": -15.1}
{"compound": "O=C(O)c1ccc(Cl)c(NCc2cccnc2)c1", "inhibition": -9.94}
{"compound": "CCCc1cc(=O)[nH]c(SCC(=O)Nc2c(C)cccc2C)n1", "inhibition": 0.09}
{"compound": "Cc1cc(C(=O)NCCC(C)C)c2ccccc2n1", "inhibition": -3.78}
{"compound": "CC(C)(C)c1ccc(OCCNCc2ccccc2)cc1", "inhibition": 14.6}
{"compound": "C[N+](C)(CCOc1ccccc1)Cc1ccccc1", "note": "(tested in a mixture with another compound)", "inhibition": -1.38}
{"compound": "CN(Cc1ccco1)C(=O)c1ccc(S(=O)(=O)N2CCCCCC2)cc1", "inhibition": 2.26}
{"compound": "COc1ccc(COC(=O)c2ccc(C)c(S(=O)(=O)N3CCOCC3)c2)cc1F", "inhibition": -4.83}
{"compound": "C[n+]1c(-c2ccccc2)cc(-c2ccc(O)cc2)cc1-c1ccccc1", "inhibition": 3.36}
{"compound": "C[n+]1c(-c2ccccc2)cc(-c2ccc(Cl)cc2)cc1-c1ccccc1", "inhibition": -0.15}
{"compound": "COCCCNC(=O)CN(c1cc(C(F)(F)F)ccc1Cl)S(C)(=O)=O", "inhibition": -8.65}
{"compound": "COC(=O)c1c(C)nn(-c2ccc(OC(F)(F)F)cc2)c1-c1snnc1C", "inhibition": 5.4}
{"compound": "COc1ccc(CCN(C)C(=O)C2CC(=O)N(Cc3ccc(C)cc3)C2)cc1OC", "note": "(stereo not drawn)", "inhibition": -4.64}
{"compound": "O=C1Nc2ccc(Br)cc2C1(O)c1ccccc1", "note": "(stereo not drawn)", "inhibition": -1.54}
{"compound": "O=C1NC2(Nc3ccccc31)C(=O)Nc1ccc(Br)cc12", "note": "(stereo not drawn)", "inhibition": 6.01}
{"compound": "O=C(Nc1ccc([N+](=O)[O-])cc1)c1cccc(S(=O)(=O)Nc2ccccn2)c1", "inhibition": -2.42}
{"compound": "O=[N+]([O-])c1cnc2ccccc2c1", "inhibition": -7.59}
{"compound": "COc1ccc(-n2cc3ccc([N+](=O)[O-])cc3n2)cc1", "inhibition": -3.43}
{"compound": "COc1ccccc1-n1cc2ccc([N+](=O)[O-])cc2n1", "inhibition": -3.35}
{"compound": "O=c1c2c([N+](=O)[O-])cc([N+](=O)[O-])cc2nc2ccccn12", "inhibition": 4.66}
{"compound": "C[C@H](CO)N1C[C@H](C)[C@@H](CN(C)Cc2ccncc2)Oc2c(cccc2N(C)C)C1=O", "inhibition": 2.32}
{"compound": "COc1ccc(Cl)cc1NC(=O)CN(C)C(=O)Cn1c(=O)oc2ccccc21", "inhibition": 1.38}
{"compound": "O=C(c1cc(COc2c(F)cccc2F)on1)N1CCN(C2CCCCC2)CC1", "inhibition": 10.1}
{"compound": "COc1ccc(-c2onc3ccc(C(=O)/C=C/N(C)C)cc23)cc1", "inhibition": 6.78}
{"compound": "O=c1oc2ccccc2c(Nc2ccc(O)cc2)c1[N+](=O)[O-]", "inhibition": -6.31}
{"compound": "O=c1oc2ccccc2c(Nc2cccc3ccccc23)c1[N+](=O)[O-]", "inhibition": 20.4}
{"compound": "CCn1c(SCC(=O)Nc2ccc3c(c2)OCCO3)nnc1C1CC1", "inhibition": -3.26}
{"compound": "CC1Cc2cc(-c3csc(NC(=O)Cc4ccccc4)n3)ccc2N1S(C)(=O)=O", "note": "(stereo not drawn)", "inhibition": 54.4}
{"compound": "CCC(=O)Nc1nc(-c2ccc3c(c2)CC(C)N3S(C)(=O)=O)cs1", "note": "(stereo not drawn)", "inhibition": 58.2}
{"compound": "Cc1ccc(CCNC(=O)C2CCN(S(=O)(=O)c3ccc4c(c3)oc(=O)n4C)CC2)cc1", "inhibition": -5.23}
{"compound": "Cc1cc(C)c(C(N)=O)c(SCC(=O)c2cc(C)c(C)cc2C)n1", "inhibition": 5.89}
{"compound": "Cc1ccc(C(=O)CSc2nc(C)cc(C)c2C(N)=O)cc1", "inhibition": 69}
